Calls of active or inactive are those of the source. Rule for the calls: active = hit-call score of the fitted dose curve at least 0.9, where 1 is the maximum; inactive = score below 0.9.
Key:
Details in all cases: mRNA level, 48 h; actives raise or lower the signal
[1] = read-out: solute carrier (SLCO1B1), SLCO1B1 (gene 10599); test: LTEA_HepaRG_SLCO1B1: Life Technologies and Expression Analysis (LTEA) Assay for solute carrier (SLCO1B1) using HepaRG (AID 2283530)
Summary of the method: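 HepaRG, serum-free induction medium, 48 h dosing, 8-pt half-log from 100 uM, 0.5% DMSO vehicle, duplicates. Readout: SLCO1B1 mRNA, qRT-PCR, ACTB/GAPDH/POLR2A normalization; up or down fit vs DMSO.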

[2] = read-out: sulfotransferase 2A1 (SULT2A1), SULT2A1 (gene 6822); test: LTEA_HepaRG_SULT2A1: Life Technologies and Expression Analysis (LTEA) Assay for sulfotransferase 2A1 (SULT2A1) using HepaRG (AID 2283531)
Summary of the method: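 Transcript levels of SULT2A1, quantified by qRT-PCR and normalized to three housekeeping genes, serve as the readout. Human HepaRG cultures receive test chemicals for 48 h at up to 100 uM in half-log steps, with 0.5% DMSO vehicle.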

[3] = read-out: Transforming Growth Factor (TGFA), TGFA (gene 7039); test: LTEA_HepaRG_TGFA: Life Technologies and Expression Analysis (LTEA) Assay for Transforming Growth Factor (TGFA) using HepaRG (AID 2283532)
Summary of the method: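 Differentiated HepaRG cells exposed 48 hours in serum-free induction medium, 0.5% DMSO vehicle, 8-point half-log series from 100 uM, in duplicate. TGFA mRNA by TaqMan qRT-PCR, normalised to ACTB, GAPDH, POLR2A; bidirectional fit versus DMSO.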

[4] = read-out: Transforming Growth Factor (TGFB1), TGFB1 (gene 7040); test: LTEA_HepaRG_TGFB1: Life Technologies and Expression Analysis (LTEA) Assay for Transforming Growth Factor (TGFB1) Transporter using HepaRG (AID 2283533)
Summary of the method: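 HepaRG, 48 h post-plating, switched to serum-free induction medium; chemicals 100 uM top, half-log, 8 pts, 0.5% DMSO, dup; 48 h exposure; RNA → Fluidigm TaqMan qRT-PCR; norm ACTB/GAPDH/POLR2A; bidirectional fit vs DMSO.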

[5] = read-out: TIMP1, TIMP1 (gene 7076); test: LTEA_HepaRG_TIMP1: Life Technologies and Expression Analysis (LTEA) Assay for TIMP1 using HepaRG (AID 2283534)
Summary of the method: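 Readout is TIMP1 mRNA level measured by qRT-PCR and normalized to three housekeeping genes. Human HepaRG cells were treated for 48 h in duplicate at eight concentrations up to 100 uM (0.5% DMSO); gain or loss fitted against DMSO.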

[6] = read-out: Tumor necrosis factor receptor 1 (TNFRSF1A), TNFRSF1A (gene 7132); test: LTEA_HepaRG_TNFRSF1A: Life Technologies and Expression Analysis (LTEA) Assay for Tumor necrosis factor receptor 1 (TNFRSF1A) using HepaRG (AID 2283535)
Summary of the method: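 Read-out is TNFRSF1A transcript level by TaqMan qRT-PCR, normalized to three housekeeping genes, scored as gain or loss of signal versus 0.5% DMSO. Human HepaRG cells received test chemicals for 48 h at up to 100 uM (half-log series).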

[7] = read-out: Thyroid Hormone Responsive (THRSP), THRSP (gene 7069); test: LTEA_HepaRG_THRSP: Life Technologies and Expression Analysis (LTEA) Assay for Thyroid Hormone Responsive (THRSP) using HepaRG (AID 2283536)
Summary of the method: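 Differentiated HepaRG cells treated 48 h in serum-free induction medium with 8 half-log concentrations up to 100 uM (0.5% DMSO), duplicates. THRSP mRNA by TaqMan qRT-PCR normalised to ACTB, GAPDH, POLR2A; bidirectional fit versus DMSO.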

[8] = read-out: Cellular tumor antigen p53 (Homo sapiens) (UniProt P04637); test: LTEA_HepaRG_TP53: Life Technologies and Expression Analysis (LTEA) Assay for Tumor Protein P53 (TP53) using HepaRG (AID 2283537)
Summary of the method: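 Differentiated HepaRG cells in serum-free induction medium exposed 48 h in duplicate to 8 half-log concentrations, top 100 uM, 0.5% DMSO. TP53 mRNA by TaqMan qRT-PCR (Fluidigm), normalized to ACTB, GAPDH, POLR2A; fitted bidirectionally versus DMSO.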

[9] = read-out: UDP glucuronosyltransferase (UGT1A1), UGT1A1 (gene 54658); test: LTEA_HepaRG_UGT1A1: Life Technologies and Expression Analysis (LTEA) Assay for UDP glucuronosyltransferase (UGT1A1) using HepaRG (AID 2283538)
Summary of the method: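 Human liver HepaRG cultures receive test chemical for 48 h, up to 100 uM in 0.5% DMSO, with phenobarbital induction controls. UGT1A1 mRNA is measured by qRT-PCR and normalized to ACTB, GAPDH and POLR2A.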

Measured: AC50

Cellular tumor antigen p53 (Homo sapiens), sequence (P04637 whole entry, looked up): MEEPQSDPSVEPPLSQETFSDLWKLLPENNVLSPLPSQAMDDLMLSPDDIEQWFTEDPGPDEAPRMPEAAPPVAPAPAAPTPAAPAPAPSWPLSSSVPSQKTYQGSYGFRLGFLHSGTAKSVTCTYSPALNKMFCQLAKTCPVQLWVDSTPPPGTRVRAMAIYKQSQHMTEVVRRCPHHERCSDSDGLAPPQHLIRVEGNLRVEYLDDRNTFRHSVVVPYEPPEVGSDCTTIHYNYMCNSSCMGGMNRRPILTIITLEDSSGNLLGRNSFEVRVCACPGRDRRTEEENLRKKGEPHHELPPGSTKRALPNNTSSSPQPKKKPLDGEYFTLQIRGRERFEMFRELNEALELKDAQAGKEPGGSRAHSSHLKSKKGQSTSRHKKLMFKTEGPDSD

CC(C)CCCCCCOC(=O)c1ccc(C(=O)OCCCCCCC(C)C)c(C(=O)OCCCCCCC(C)C)c1
inactive: all assays above

CCCCCCc1ccc(O)cc1O
not listed: [5]
inactive: all other assays above

CC(C)(O)c1coc(S(=O)(=O)NC(=O)Nc2c3c(cc4c2CCC4)CCC3)c1
active: [9] 21.5 µM
not listed: [5]
inactive: all other assays above

C[C@](N)(Cc1ccc(O)c(O)c1)C(=O)O
inactive: all assays above

CCCCCCCCO
inactive: all assays above

O=C(O)c1cc(N=Nc2ccc(S(=O)(=O)Nc3ccccn3)cc2)ccc1O
not listed: [3] | [5]
inactive: all other assays above

CCCCC(CC)COC(=O)CCCCCCCCC(=O)OCC(CC)CCCC (stereo not drawn)
not listed: [5]
inactive: all other assays above

O=C(NS(=O)(=O)/C=C/c1ccccc1)c1ccc(F)cc1Cl
active: [7] 0.502 µM | [9] 17.1 µM
not listed: [5]
inactive: all other assays above

O=c1n(CC2CO2)c(=O)n(CC2CO2)c(=O)n1CC1CO1 (stereo not drawn)
active: [8] 90.1 µM
not listed: [5]
inactive: all other assays above

CCOC(=O)COc1ccc2c(c1)CC(NCC(O)c1cccc(Cl)c1)CC2 (stereo not drawn)
not listed: [5]
inactive: all other assays above

CC1=CC(=O)CC(C)(C)C1
inactive: all assays above

CCOC(=O)c1ccc(C2CCC(NC[C@H](O)COc3ccc(O)c(NS(C)(=O)=O)c3)CC2)cc1 (stereo partly drawn)
not listed: [5]
inactive: all other assays above

Cc1ccc(S(=O)(=O)O)cc1C
not listed: [5]
inactive: all other assays above

CC(C)=CCCC(C)CCO (stereo not drawn)
not listed: [5]
inactive: all other assays above

O=C1CCCCCN1
not listed: [5]
inactive: all other assays above

CC(=O)OC[C@H]1O[C@@](COC(C)=O)(O[C@H]2O[C@H](COC(C)=O)[C@@H](OC(C)=O)[C@H](OC(C)=O)[C@H]2OC(C)=O)[C@@H](OC(C)=O)[C@@H]1OC(C)=O
inactive: all assays above

O=C(O)c1cccc(N(Cc2cccnc2)c2ccc(OC(F)F)c(OC(F)F)c2)c1
active: [9] 25 µM
not listed: [5] | [6]
inactive: all other assays above

CCCCCCCCCCCCCCCO
not listed: [1]
inactive: all other assays above

O=C(CCCCCCCCc1cccnc1)N1CCC(C=C(c2ccccc2)c2ccccc2)CC1
active: [1] 50 µM | [2] 30.6 µM | [3] 27 µM | [5] 78.7 µM | [6] 79.2 µM | [7] 18.8 µM | [8] 22.9 µM | [9] 32.9 µM
inactive: [4]

Nc1cccc(N)c1
inactive: all assays above

NC(=O)NO
inactive: all assays above

C1=CCCC=CCCC=CCC1
not listed: [6]
inactive: all other assays above

CCNc1ccccc1
not listed: [5]
inactive: all other assays above

On1ccccc1=S
not listed: [5]
inactive: all other assays above
